Measured values published in the supplement of paper PMC3334620.
Over roughly 33,000 sequences, “E-score (-0.5 to 0.5)” has its median near -0.053; the highest 2% begin near 0.37. The sample holds the highest values, similar sequences and a random draw of the others, so the mix is not that of the screen.

target: Hap1 (UniProt P0CE41); assay: PBM E-score (8-mer binding enrichment) (E-score (-0.5 to 0.5)); higher = stronger / more preferred TF binding; conditions: protein concentration: 200 nM; construct: GST-DNA-binding domain
Sequence of UniProt P0CE41 (P0CE41 whole entry, the tested form may be a part): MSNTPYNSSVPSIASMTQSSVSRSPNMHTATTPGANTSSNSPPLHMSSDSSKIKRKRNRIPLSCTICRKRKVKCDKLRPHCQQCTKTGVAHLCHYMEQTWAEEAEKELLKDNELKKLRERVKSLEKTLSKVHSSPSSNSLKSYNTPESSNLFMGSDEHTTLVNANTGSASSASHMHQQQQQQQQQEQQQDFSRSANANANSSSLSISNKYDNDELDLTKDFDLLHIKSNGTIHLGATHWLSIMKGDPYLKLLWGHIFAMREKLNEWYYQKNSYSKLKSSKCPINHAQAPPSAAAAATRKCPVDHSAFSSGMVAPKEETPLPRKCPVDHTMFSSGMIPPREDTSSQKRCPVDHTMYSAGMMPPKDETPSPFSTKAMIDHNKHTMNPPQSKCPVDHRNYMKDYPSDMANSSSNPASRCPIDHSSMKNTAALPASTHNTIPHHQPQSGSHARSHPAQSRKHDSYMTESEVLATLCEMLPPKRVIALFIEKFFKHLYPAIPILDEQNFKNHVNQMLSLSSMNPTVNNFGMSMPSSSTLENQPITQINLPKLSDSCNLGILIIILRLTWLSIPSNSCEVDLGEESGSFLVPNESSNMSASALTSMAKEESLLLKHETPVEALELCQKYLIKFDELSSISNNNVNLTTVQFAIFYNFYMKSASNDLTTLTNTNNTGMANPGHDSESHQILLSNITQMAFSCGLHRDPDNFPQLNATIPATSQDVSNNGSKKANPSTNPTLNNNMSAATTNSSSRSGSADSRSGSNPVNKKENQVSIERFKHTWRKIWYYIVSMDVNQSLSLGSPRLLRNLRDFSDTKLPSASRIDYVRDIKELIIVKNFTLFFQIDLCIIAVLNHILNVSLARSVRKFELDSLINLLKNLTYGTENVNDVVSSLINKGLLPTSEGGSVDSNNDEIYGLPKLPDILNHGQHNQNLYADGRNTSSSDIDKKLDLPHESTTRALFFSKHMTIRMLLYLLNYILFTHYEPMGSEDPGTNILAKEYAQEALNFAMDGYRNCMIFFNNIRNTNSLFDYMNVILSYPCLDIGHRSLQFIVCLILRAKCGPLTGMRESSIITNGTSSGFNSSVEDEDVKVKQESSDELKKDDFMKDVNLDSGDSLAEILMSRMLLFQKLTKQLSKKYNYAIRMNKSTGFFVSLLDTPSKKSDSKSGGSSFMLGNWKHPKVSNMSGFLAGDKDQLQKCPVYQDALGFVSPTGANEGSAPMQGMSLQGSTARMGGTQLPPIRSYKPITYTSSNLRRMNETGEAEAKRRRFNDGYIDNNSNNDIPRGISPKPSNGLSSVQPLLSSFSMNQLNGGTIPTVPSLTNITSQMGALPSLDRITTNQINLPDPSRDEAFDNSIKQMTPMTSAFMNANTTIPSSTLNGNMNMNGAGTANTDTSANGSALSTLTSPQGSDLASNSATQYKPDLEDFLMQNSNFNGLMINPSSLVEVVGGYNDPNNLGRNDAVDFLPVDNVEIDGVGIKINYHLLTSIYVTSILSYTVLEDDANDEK
Method in brief: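 Masliner-normalised scans of fluorescent anti-GST signal were the basis for scoring. That signal came from GST-tagged yeast transcription factors applied at about 100-200 nM to double-stranded universal all-10-mer Agilent arrays on fresh or once-stripped slides. Each ungapped eight-base word, pooled with its reverse complement, received an E-score from the Universal PBM Analysis Suite.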

Row | Sequence | PBM E-score
1 | GCGGAGGA | 0.17
2 | CTCCTATA | -0.327
3 | ACAATCCC | 0.254
4 | GCCGCCGA | 0.26
5 | GAGCGCGA | 0.0945
6 | ACCGAAGA | 0.207
7 | AGTGGAAG | 0.0152
8 | AGTTGAGC | -0.188
9 | ACTGGTAG | -0.206
10 | CTTGGACA | -0.0486
11 | TGCCGTAA | 0.0155
12 | AGGCCCGA | 0.279
13 | AGATCCGA | 0.359
14 | CACAGTCA | -0.284
15 | CGCTCGGA | 0.404
16 | ACCTCGGG | 0.26
17 | AGGTCCGC | 0.33
18 | GCGATAAC | 0.322
19 | AAACAGCC | -0.0624
20 | CCTAAAAA | 0.00566
21 | CGGAATTC | 0.319
22 | ATGTGGAC | -0.149
23 | ATGGTCAA | -0.23
24 | ACTCATCG | -0.0326
25 | CGGACTTA | 0.488

Row | Sequence | PBM E-score
26 | AAGCCTAT | -0.101
27 | CAAAGAGC | -0.176
28 | AACGGATT | 0.338
29 | CGGAAATA | 0.487
30 | ACTGAGCG | -0.284
31 | ATGGGTCA | -0.27
32 | CGGGCCCA | 0.26
33 | GGGGGTAC | 0.215
34 | GGATATAA | 0.382
35 | CCGGTAAG | 0.391
36 | AATCCGAA | 0.366
37 | GTCCTACA | 0.145
38 | ACAGCACT | -0.0793
39 | CGTTGCAC | 0.065
40 | GGCAAGGA | -0.0722
41 | TACGCCTA | -0.258
42 | TATATTGA | 0.0255
43 | CCAAATGA | 0.00146
44 | AGGGCATA | -0.102
45 | TGGGATAA | -0.0448
46 | GGGACCGA | 0.329
47 | AGTCCCGG | 0.322
48 | AGCGCCAT | -0.113
49 | CGGACAAA | 0.405
50 | CGAGCGGC | 0.238

Row | Sequence | PBM E-score
51 | CGGAAATC | 0.352
52 | ACCTAGGC | -0.18
53 | CGCCATAA | -0.0284
54 | CCTCGGAG | 0.394
55 | AACGGACA | 0.369
56 | ATCGGGTA | 0.283
57 | CCCAGAGA | -0.226
58 | CCCGGGGA | 0.359
59 | AAAGAAGA | -0.0993
60 | AGCGTACT | -0.0657
61 | AACGGGCG | 0.246
62 | CAGGTATC | 0.0262
63 | AGCCCCGG | 0.373
64 | CTCCGGCA | 0.371
65 | ATCCGCCA | 0.181
66 | TCGACCCA | -0.221
67 | ACATGTAG | -0.081
68 | GTACGGAC | 0.26
69 | ACGGCCGC | 0.228
70 | CCCGATAC | 0.432
71 | AAATCCTG | -0.118
72 | AATCCGCA | 0.247
73 | AATCCTAT | 0.204
74 | ATCGGAAA | 0.426
75 | CATTCCGG | 0.322

Row | Sequence | PBM E-score
76 | CCGAATAC | 0.365
77 | CTCTGTCA | -0.296
78 | AACCGAGT | 0.157
79 | GACCGATC | 0.341
80 | AAAGCGGG | -0.0186
81 | ACCGGTCG | 0.289
82 | CGCCGGCC | 0.396
83 | CGGTGATC | 0.26
84 | GGGACGAC | -0.117
85 | ATCCGGGG | 0.399
86 | CCGTTCCA | 0.172
87 | CCAATCTC | 0.00791
88 | CGGAGCAC | 0.196
89 | CACGCCAA | -0.148
90 | AAGGGGGA | -0.179
91 | GGCCGTAA | 0.377
92 | GGGTCATA | -0.00686
93 | GCCGGTAA | 0.422
94 | CATCGGTC | 0.278
95 | CATCTATC | -0.00973
96 | CGTCTGAC | -0.045
97 | GGGAGATA | 0.268
98 | AAGTCGAG | -0.359
99 | AACAAAGT | 0.00728
100 | TGGCTTAA | -0.0483

Row | Sequence | PBM E-score
101 | TCCTCCGA | 0.308
102 | GGCCTCTA | -0.34
103 | AGGACAGC | -0.0413
104 | CGGACTAA | 0.411
105 | CACGATAA | 0.087
106 | CAGCAGTA | -0.352
107 | GCCCGGAA | 0.402
108 | AAAGTGCT | -0.21
109 | GCCCAAGA | -0.22
110 | GACATCCA | -0.175
111 | ACCGCAAT | 0.239
112 | ATTCCGCG | 0.285
113 | CCACATCA | -0.064
114 | GGGCATTA | 0.0704
115 | CCCCCGGG | 0.324
116 | CGGTCAAA | 0.269
117 | CTTCTGAC | -0.224
118 | CTGCCGGA | 0.286
119 | CCCGGAGA | 0.428
120 | GGTAACAA | 0.13
121 | TATGTACA | -0.124
122 | GTCTCGGA | 0.358
123 | AAGTTATT | 0.0401
124 | AACTGCTT | -0.134
125 | GTCCGATA | 0.463

Row | Sequence | PBM E-score
126 | AATCGCCT | 0.0771
127 | ACAAGGCA | -0.133
128 | AGACCTCT | -0.208
129 | AGGGTGAT | -0.15
130 | AAGTCCGT | 0.417
131 | AACCTCGC | -0.0117
132 | GCACGATA | 0.0171
133 | ATAACTCG | 0.205
134 | CGGACCAA | 0.383
135 | AACGGACG | 0.305
136 | AGGGCTTA | -0.203
137 | CTTGCTCA | -0.129
138 | GATTTATA | 0.146
139 | AGAATTCT | 0.108
140 | AGGCAATG | -0.17
141 | CGGGGTGA | 0.214
142 | ACGGCCGA | 0.419
143 | AAACCCCA | -0.134
144 | ACCCCGAG | 0.348
145 | CCGGTCCA | 0.237
146 | AGACGGCA | -0.0262
147 | CGGCGCCA | 0.246
148 | AACGGATA | 0.398
149 | AACACCTG | -0.0827
150 | CAGAACAA | -0.101

Row | Sequence | PBM E-score
151 | AGGCAAAG | -0.246
152 | ATCCCCGG | 0.426
153 | CGCGCTTA | 0.209
154 | CCACCGGC | 0.233
155 | CGTACGAC | -0.0847
156 | CGTTGGTC | -0.0912
157 | CCCCGGAC | 0.397
158 | TGGTTAAA | -0.0634
159 | ACGGACAG | 0.113
160 | GTCTTACA | -0.195
161 | ACGTACAC | -0.181
162 | GCAAGCCA | -0.171
163 | ATTCCGTA | 0.259
164 | CCCCGAAA | 0.348
165 | ATTATCCG | 0.391
166 | GAGAATGA | -0.137
167 | CCTCCGGC | 0.399
168 | AAACCAAG | -0.0855
169 | CCCGGGAA | 0.339
170 | AGTCAGAT | -0.212
171 | CAGACCGA | 0.278
172 | CTTGCCGA | 0.0417
173 | AACGCCGA | 0.447
174 | ACCATAGT | -0.0861
175 | CGGGCCTA | 0.383

Row | Sequence | PBM E-score
176 | TACCGGAA | 0.442
177 | GAACATGA | -0.0648
178 | ATACCCGG | 0.38
179 | ACTCCGCT | 0.21
180 | GGGTATGA | 0.0413
181 | TAGCTTGA | -0.226
182 | CGCGGGCA | 0.256
183 | GGTTCGAA | 0.00151
184 | CTACCAGC | -0.319
185 | CGGACATC | 0.365
186 | GTAGGGAC | -0.0187
187 | ACCGTAAA | 0.0865
188 | GGGCCGAA | 0.311
189 | AAACGCCA | 0.0524
190 | AAAGGCGC | -0.0167
191 | ACATCTCC | 0.283
192 | CAGATACG | 0.0074
193 | AAGCTCCG | 0.411
194 | ACTCCGAG | 0.401
195 | CAATTCTG | -0.284
196 | AAGTCCAT | -0.00211
197 | TCCGAAAA | 0.393
198 | TCGTAAAA | 0.0494
199 | ACGAGCTA | -0.108
200 | TAGTTTCA | -0.024

Row | Sequence | PBM E-score
201 | GTACTTCA | 0.032
202 | CTCCGGAG | 0.467
203 | ACCTGCCG | -0.0501
204 | GAACCGGC | 0.239
205 | CCCACCGG | 0.374
206 | CCGGGAGA | 0.29
207 | TAGCACCA | -0.14
208 | TCCGGCAA | 0.326
209 | GGGCCCGA | 0.317
210 | GTCCGTGA | 0.303
211 | ACCTTGAG | -0.113
212 | GTCCGAGA | 0.437
213 | ACGCCGTA | 0.0761
214 | AGCGGTAA | 0.247
215 | CGAGGAGC | 0.0181
216 | AATCCGGT | 0.418
217 | GCGGCAAA | 0.202
218 | CTACGCCC | 0.0263
219 | GGCCGAAC | 0.37
220 | ATTTCGGC | 0.326
221 | CCGCCCGA | 0.37
222 | ACTAAGCC | 0.094
223 | CTTTCGGC | 0.348
